From PubChem BioAssay
The full list was thinned out, with hits kept by preference.
Cycloheximide cs: counter-screen for Shiga toxin inhibitors: cycloheximide protein synthesis inhibition; max response, %; cell reporter, cycloheximide protein synthesis inhibition counterscreen; 300,000 tested, 12% active; AID 2314; in the data active means max response mostly above about 13%, no sharp cut-off; inactive means mostly below about 14%; further: read at 38.3 µM for the half of the compounds with a filed dose; 0% is about no effect
AmpC inh detg: AmpC beta-lactamase inhibition with detergent present. P00811. AmpC hydrolysis of nitrocefin, absorbance 480 nm, 0.01% Triton. Potency, µM (highest dose often 114 µM), for inactives: top-dose activity change, negative = inhibition, actives largely listed as inhibitors. 370,000 tested, 0.041% active;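 further: potency means the concentration at half of the fitted maximal effect; 0% = no-compound wells and -100% = no-enzyme wells; nearly all actives have a fitted effect of over 25% in size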
Target sequence (P00811 whole entry, looked up): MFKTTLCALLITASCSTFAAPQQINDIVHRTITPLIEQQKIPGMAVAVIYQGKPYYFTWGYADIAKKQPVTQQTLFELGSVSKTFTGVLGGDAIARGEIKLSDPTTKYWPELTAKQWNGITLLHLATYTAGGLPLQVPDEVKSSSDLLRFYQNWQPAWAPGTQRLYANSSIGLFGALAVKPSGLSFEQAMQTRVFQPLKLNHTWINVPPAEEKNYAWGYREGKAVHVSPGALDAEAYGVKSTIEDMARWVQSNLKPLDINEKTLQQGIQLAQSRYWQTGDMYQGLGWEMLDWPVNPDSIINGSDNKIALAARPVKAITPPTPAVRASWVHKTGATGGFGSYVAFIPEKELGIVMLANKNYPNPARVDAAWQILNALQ
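AmpC (5.3 nM in the dispensed reagent) in 20 mM phosphate pH 7.0 with 0.01% (detergent screen) or 0.0001% Triton X-100 was preincubated with compounds for 15 min at room temperature. Nitrocefin was then added from an 800 uM solution, and hydrolysis was followed at 480 nm.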
NS1 function inh: influenza NS1 inhibition; Potency, µM (highest dose often 46.1 µM), for inactives: top-dose activity, positive = more growth; 270,000 tested, 0.4% active; calls by dose curve; further: potency means the concentration at half of the fitted maximal effect; actives are rising curves; nearly all actives have a fitted effect of over 50% in size
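In this qHTS, NS1 from influenza A is expressed in budding yeast, where it slows growth. Cells are switched from glucose to 2% galactose medium (pH 6.0, -URA), treated with compound, and growth recovery is read at OD600.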
Shiga inhibitor: inhibitors of Shiga toxin in Vero cells; Vero cells, Shiga toxin protein synthesis inhibition reporter; inhibition, % at 38.7 µM; 290,000 tested, 9.2% active; AID 2315; in the data active means inhibition mostly above about 28%, no sharp cut-off; inactive means mostly below about 43%; further: 0% is about no effect
AmpC inh no detg: inhibitors of E. coli AmpC beta-lactamase without detergent; P00811; AmpC nitrocefin hydrolysis, absorbance 480 nm, 0.0001% Triton; Potency, µM (top dose mostly 57.1 µM), for inactives: at the top dose activity change, negative = inhibition, usual class: inhibitors; 330,000 tested, 0.52% active; AID 485341;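 further: potency means the concentration at half of the fitted maximal effect; plate controls were no compound for no effect and no enzyme for full effect; nearly all actives have a fitted effect of over 20% in size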
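AmpC (5.3 nM in the dispensed reagent) in 20 mM phosphate pH 7.0 with 0.01% (detergent screen) or 0.0001% Triton X-100 was preincubated with compounds for 15 min at room temperature. Nitrocefin was then added from an 800 uM solution, and hydrolysis was followed at 480 nm.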
* marks the source's active call; other numbers are inactive results; ? = inconclusive; . = no result shown; [ ] = remark or other dose. Unless noted, the call rests on the fitted dose curve; in most records, active means well fitted curve in the direction sought with a large enough effect; inconclusive means small, poorly fitted or top-dose-only effect, or another doubt; inactive means no such curve, though single readings can be large; an effect the other way counts as inactive or inconclusive.

SMILES | Cycloheximide cs | AmpC inh detg | NS1 function inh | Shiga inhibitor | AmpC inh no detg
O=C1NC2(CCCCC2)C(=O)N1/N=C/c1ccc(O)cc1O | 38.0* | -3.6% | ? | 53.0* | -20.5%
CC(=O)Nc1ccc(OCCOc2ccc(NC(C)=O)cc2)cc1 | -3.5 | -12.8% | 5.6% | -6.7 | -8.0%
N#Cc1nc(Cc2ccccc2)oc1N1CCCC1 | 26.4* | -2.4% | -6.1% | 35.0* | -5.6%
C/C(CCc1ccc2c(c1)OCO2)=N\N=C1\NC(=O)CC(C(=O)Nc2ccccc2)S1 (stereo unspecified) | -0.7 | -2.8% | 11.3% | 9.9 | -29.3%
CCOc1ccc(C(=O)C(c2ccccc2)N2CCOCC2)cc1 (stereo unspecified) | -3.1 | -14.3% | -16.2% | -11.6 | 62.1%
CN(C(=O)c1ccccc1Cl)C1CCCCC1 | 13.4* | -2.6% | 3.8% | -1.7 | -15.8%
O=C(Nc1cnc2ccccn2c1=O)c1ccc(Cl)cc1 | 33.5* | ? | -16.1% | 112.7* | -7.1%
CCCN1CCC(NC23CC4CC(CC(C4)C2)C3)CC1 | -1.3 | -13.2% | 12.8% | -9.5 | -6.6%
O=C(Nc1cccc(S(=O)(=O)N2CCOCC2)c1)C1COc2ccccc2O1 (stereo unspecified) | . | ? | . | . | -21.2%
O=C(CSc1ncccn1)Nc1ccc2c(c1)CCC2 | 36.4* | 1.2% | -5.1% | 128.5* | -19.8%
Cc1ccc(/C=C/C(=O)Nc2nc3ccccc3[nH]2)cc1 | 36.7* | ? | 0.7% | 35.1* | -20.7%
COCCNC(=O)c1cc2oc3ccccc3c2n1C | 62.0* | -0.6% | -47.0% | 89.5* | -17.5%
CSc1ccccc1C(=O)Nc1ccc2c(c1)OCCO2 | 22.9 | 6.1% | -10.2% | 64.4 | .
COc1ccc(-c2[nH]ncc2CN2CCCC(C(=O)c3cccc(OC)c3)C2)cc1 (stereo unspecified) | -3.6 | 2.2% | 1.5% | -7.7 | 35.8%
COc1ccccc1CN1CC(C(=O)NCCc2ccccc2Cl)CCC1=O (stereo unspecified) | 38.1* | ? | -0.2% | 59.4* | 31.8%
NC(=O)c1nsc(C(=O)N(c2ccc3c(c2)OCCO3)C(C(=O)NCC2CCCO2)c2ccc(F)cc2)c1N (stereo unspecified) | 28.5* | 1.6% | 16.4% | 63.5* | 82.2%
COc1cc(C(=O)NCC(=O)N/N=C/c2ccc(-c3cccc([N+](=O)[O-])c3)o2)cc(OC)c1OC | 0.8 | -2.2% | -6.8% | 16.3 | -7.9%
COc1cccc(C2=NOC(C(=O)Nc3ccc(C(C)=O)cc3)C2)c1 (stereo unspecified) | 47.8* | -11.2% | -10.4% | 53.5* | -9.9%
COc1cccc(-n2cnc3sc4c(c3c2=O)CCC4)c1 | 12.7 | -7.1% | -2.6% | 58.4 | -3.7%
O=C(N/N=C/c1cccc(F)c1)c1csc2c1CCCC2 | 55.2* | -7.0% | -56.7% | 94.7* | -43.4%
Clc1c(-c2nnc3n2CCCCC3)sc2ccccc12 | 2.7 | -7.5% | -24.9% | -7.9 | 15.2%
O=C(Cc1ccc(Cl)cc1)Nc1ncc([N+](=O)[O-])s1 | 43.2* | 6.6% | . | 67.4* | -46.8%
Cc1cccc(OCc2cc(=O)n3c(-c4ccccc4)csc3n2)c1C | . | 0.3% | . | . | .
NNC(=O)C(Cc1ccc(O)cc1)N1Cc2ccccc2C1=O (stereo unspecified) | -4.5 | -8.8% | 0.2% | -1.3 | -42.6%
Cc1nn(-c2ccc(N3CCCC3)nn2)c(C)c1CCC(=O)Nc1ccccc1 | . | 19.8% | . | . | .
SMILES | Cycloheximide cs | AmpC inh detg | NS1 function inh | Shiga inhibitor | AmpC inh no detg
COC(=O)CSc1nc2cc3c(cc2cc1C#N)OCO3 | 38.0* | -9.1% | -9.3% | 89.6* | -18.3%
CCN(CC)Cc1c(-c2ccccc2)[nH]c2ccc(C)cc2c1=O | 29.3* | 0.1% | 4.4% | 34.9* | -24.2%
O=C(CCSc1ccccc1)NC1CCCC1 | 28.1* | ? | -7.5% | 42.0 | -23.0%
COc1ccc(NC(=O)c2cc(C)no2)cc1 | 35.8* | 0.5% | 1.3% | 71.6* | -17.4%
COc1ccc(NC(=S)NC(=O)CC(C)C)c(OC)c1 | 20.7* | ? | . | 50.4* | -29.0%
Cc1ccccc1C(=O)NNc1ncnc2c1cnn2-c1cccc(Cl)c1 | . | 4.0% | . | . | .
Cc1ccsc1/C=C1\CCc2ccccc2C1=O | 40.8* | ? | -58.2% | 25.7 | -36.3%
Cc1cc(OC(=O)N(C)C)nc(-c2ccc(C)c(Cl)c2)n1 | 14.9 | ? | -6.2% | 38.7* | 79.7%
CC(=O)Oc1ccc2oc(=O)c3c(c2c1)CCCN3C(=O)CN1CCOCC1 | 10.2 | -14.7% | . | -1.7 | -26.2%
S=C(N/N=C/c1ccc2ncccc2c1)Nc1cccnc1 | 22.8* | -0.1% | 4.1% | 66.0 | 0.0%[2.29 µM]
COc1ccc(NC(=O)c2cc3ccccc3o2)cc1S(=O)(=O)N1CCCCC1 | . | . | . | . | -40.9%
COc1nc(NCc2ccco2)nc(NC2CCCCC2)n1 | 26.3* | -20.3% | -10.5% | 41.9 | -9.3%
CN(C)CCN(C(=O)c1ccc(C(=O)c2ccccc2)cc1)c1nc2cc3c(cc2s1)OCO3 | 10.3* | 3.1% | -19.2% | 21.4 | 13.9%
O=C(Nc1ccccc1Br)c1ccc2nccnc2c1 | 35.3 | -12.4% | -9.9% | 46.3* | -26.7%
COc1ccccc1OCCC(=O)OCC(=O)NC(C)c1ccccc1 (stereo unspecified) | -8.6 | 1.4% | -0.4% | -4.7 | -0.6%
CC(=O)Oc1c(C)cc(OCC(O)CNC(C)C)c(C)c1C (stereo unspecified) | 2.3 | . | . | -9.2 | .
Cc1ccc(C)c(NS(=O)(=O)c2cc(C(=O)NCCSC3CCCCC3)ccc2C)c1 | -2.7 | -5.4% | 24.4% | -14.3 | -33.1%
C=CCn1c(Oc2ccc(C=O)cc2OCC)nc2c1c(=O)n(C)c(=O)n2C | -4.8 | 0.0% | 4.9% | -12.0 | 17.7%
Cn1c(CN2CCN(C(=O)c3ccccc3Cl)CC2)nc2cc([N+](=O)[O-])ccc21 | -4.2 | ? | -6.5% | -5.8 | 94.7%
Cc1ccc(C)c(N=Nc2nc3ccccc3n2C)c1 | 46.6* | 0.4% | -148.1% | 76.5* | 5.2%
c1ccc(-c2nc(-c3ccncc3)no2)cc1 | 69.6* | 6.1% | -11.6% | 148.1* | .
Cc1nnc(N2C(=O)C(O)=C(C(=O)c3ccco3)C2c2ccc(F)cc2)s1 (stereo unspecified) | -2.1 | ? | -21.5% | -4.7 | ?
CCCCN1CCC[C@H]1CNC(=O)c1cc(C#N)c2ccccc2c1OC | 7.0 | . | . | -8.3 | .
Cc1ccc(C(=O)Nc2ccccc2C(N)=O)o1 | 36.9* | -0.1% | -14.9% | 105.5* | .
Cc1ccc2c(nc3s/c(=C/c4cccs4)c(=O)n32)c1C | 30.1* | ? | 14.0% | 64.8 | -12.2%
SMILES | Cycloheximide cs | AmpC inh detg | NS1 function inh | Shiga inhibitor | AmpC inh no detg
O=C(COc1ccc(Br)cc1)N1CCCCCC1 | 14.4* | -12.8% | -52.4% | 43.7 | 0.8%
Cc1cc(C(=O)Nc2ccc(F)cc2F)on1 | 14.5* | -3.5% | -3.5% | 6.3 | -9.3%
CCN1C(=O)[C@H]2[C@@H](c3ccc(-c4ccc(OC)cc4)cc3)N[C@@](CC(C)C)(C(=O)OC)[C@H]2C1=O | . | -10.2% | . | . | 91.1%
CC(CC(=O)Nc1ncc([N+](=O)[O-])s1)c1ccccc1 (stereo unspecified) | 25.7* | 5.6% | -51.2% | 87.3* | -22.0%
COc1ccc(CNC(=O)C(=O)Nc2c3c(nn2-c2ccccc2)CSC3)cc1 | . | -2.2% | . | . | .
COC(=O)C1=C[C@@H](C(=O)OC)C2C3=C(C(=O)[C@@]2(C)NC(=O)c2ccccc2)[C@H](C)n2c(=O)n(C)c(=O)n2[C@@H]3C1 (stereo partly specified) | -3.5 | . | . | 3.3 | .
